# Data: PubChem BioAssay AID1159606 (Sanford-Burnham Center for Chemical Genomics, 2016)
# The whole screen tested about 360,000 compounds, of which about 7,300 (2%) were called active. This excerpt belongs to a sample that is enriched for actives. A number with no mark means an inactive call. Rule as the data show it: active = inhibition above about 50%; inactive = the rest.
# Experiment: inhibitors of TWEAK-Fn14 signaling, primary screen, luciferase reporter cells, uHTS (AID 1159606)
# Conditions: TWEAK-stimulated Fn14 reporter cells, luciferase luminescence, 8 h; at 10 µM; hits give high values
row,Compound,inhibition
1,CCOC(=O)C(C)n1nc(-c2ccccc2)c2ccccc2c1=O (configuration not stated),7.15%
2,c1ccc(-c2cc3c(NCC4COc5ccccc5O4)ncnc3s2)cc1 (configuration not stated),77.3% (active)
3,CCN1CCC2(CC1)N=C(c1ccc(F)cc1)C(=S)N2C(=O)c1ccc(C)cc1,42.7%
4,O=C(NCCC1=CCCCC1)c1ccc(Cl)c([N+](=O)[O-])c1,-14.2%
5,COC(=O)C1=C(C(=O)OC)[C@@H]2N(C)c3ccccc3[C@@]23C[C@@H](C(=O)OC)N(C(C)=O)C3=N1,-3.56%
6,CCC1CCc2c(sc(NC(C)=O)c2C#N)C1 (configuration not stated),-8.64%
7,CNS(=O)(=O)c1cccc(C(=O)NCC2CCCCC2)c1,-15.5%
8,Cc1ccc2nc(-c3ccc(NC(=O)c4cccnc4)cc3)oc2c1,71.4% (active)
9,Cc1nc(N2CCOCC2)c2c(C)c(C(=O)Nc3ccc(C(F)(F)F)cc3)sc2n1,-3.25%
10,COc1cccc(OC)c1C(=O)Nc1ccc(Cc2ccncc2)cc1,-17.4%
11,OC[C@@H]1CN(Cc2cccs2)C[C@H](n2cnc3c(NC4CCCC4)ncnc32)O1,3.36%
12,CC1CCN(C(=O)c2ccc(S(=O)(=O)Cc3cc(F)ccc3F)c([N+](=O)[O-])c2)CC1,83.4% (active)
13,O=C(Nc1ccc(S(=O)(=O)N2CCCCCC2)cc1)c1c(F)cccc1F,2.17%
14,Cc1ccc2c(c1)N(CCCC(=O)NCc1cccnc1)C(=O)CO2,7%
15,Cc1cnc(NC(=O)Cn2cnc3c2c(=O)n(C)c(=O)n3C)s1,6.18%
16,CCOC1CCCCC1NS(=O)(=O)c1ccc(Cl)cc1 (configuration not stated),23.1%
17,O=S1(=O)CC(N2CCSCC2)CN1Cc1cn(Cc2cccc(Cl)c2)nn1 (configuration not stated),0.68%
18,C/C(=C\c1ccccc1)C1NC(=O)c2c(sc3c2CCCC3)N1 (configuration not stated),77% (active)
19,Cc1ccc(F)c(S(=O)(=O)NC(=O)C2(C)CCN2C(=O)c2ccco2)c1 (configuration not stated),4.06%
20,COCc1cc(=O)[nH]c2cc(NC(=O)C(F)(F)F)c(C)cc12,6.5%
21,CN(Cc1cccc2ncccc12)C(=O)CC1C(=O)NCCN1Cc1ccc(F)cc1 (configuration not stated),-1.61%
22,Cc1cc(=O)oc2c3c(cc(OCC(=O)NCC(O)c4ccccc4)c12)OC(C)(C)CC3 (configuration not stated),-0.31%

row,Compound,inhibition
1,O=c1c2c(ncn1Cc1ccccc1)nc1n2CCC1,-3.28%
2,COc1ccc(-c2ccc(CN3C(CC(C)C)C(=O)N(Cc4cn(CC5CCCCC5)nn4)CCS3(=O)=O)cc2)cc1 (configuration not stated),24.8%
3,O=C1CC[C@@H](C(=O)N2CSC[C@@H]2C(=O)Nc2ccc(C(F)(F)F)cc2)N1,22.5%
4,COc1cc(NC(=O)c2ccccc2NS(=O)(=O)c2ccc(Cl)s2)cc(OC)c1,72.6% (active)
5,COc1cc(C#Cc2ccc3cc(CCCO)oc(=O)c3c2)cc(OC)c1,18.9%
6,C=CCN(CC=C)S(=O)(=O)c1ccc(C(=O)Nc2nc3c(s2)CCc2ccccc2-3)cc1,-34.3%
7,NC(=O)[C@H]1CC2(CC(c3cccc(NC(=O)[C@H]4CCC(=O)N4)c3)=NO2)CN1C(=O)c1ccccc1C(=O)c1ccccc1 (some centres not stated),-12.2%
8,Cc1ccc([C@@H]2CC(=O)[C@@H]3CN(S(=O)(=O)c4ccc(C)cc4)[C@H](c4ccccc4F)C[C@@H]3N2S(=O)(=O)c2ccc(Cl)cc2)cc1,-13.3%
9,CC(C)Oc1ccc(/C=C(\NC(=O)/C=C/c2ccco2)C(=O)NCCc2nc3ccccc3[nH]2)cc1,13.7%
10,Clc1ccc(COn2c(-c3ccc(Cl)cc3Cl)nc3ncccc32)cc1,11.7%
11,CC(C)CN(C(=O)CSc1ncnc2sccc12)C1CCS(=O)(=O)C1 (configuration not stated),4.56%
12,CNC[C@H]1OCc2cnnn2CCCC(=O)N([C@H](C)CO)C[C@@H]1C,-13.2%
13,CN(C)CCCOc1ccc(-c2ccc3nccn3c2)cn1,-18.9%
14,CC(=O)Nc1cccc(C(=O)OCC(=O)c2ccc3c(c2)OCO3)c1,81.9% (active)
15,CCc1cc(C(=O)Nc2nnc(C3CC3)s2)sc1C,7.61%
16,CCc1ccc(C(CNc2nc(C(F)(F)F)nc3ccccc23)N(C)C)cc1 (configuration not stated),9.86%
17,O=S(=O)(NCc1ccccc1Cl)c1cnc[nH]1,-2.25%
18,CCN(CCn1cccn1)C(=O)CC1C(=O)NCCN1Cc1cccc(OC)c1OC (configuration not stated),68.3% (active)
19,Fc1ccc2nc(-c3ccccc3)nc(SCc3nnc(-c4ccccc4)o3)c2c1,1.42%
20,CC(=O)c1c(C)[nH]c(C(=O)OCC(=O)Nc2c(C)cccc2C)c1C,12.5%
21,CCCCCc1ccc(-c2ccc(OCC)cc2)nc1,-9.17%
22,O=C(Nc1ccccc1)N1CCN(C2c3ccccc3-c3ccccc32)CC1,-2.27%

row,Compound,inhibition
1,CCc1nc2cccnc2n1-c1ccc(C(=O)O)cc1,2.68%
2,CCOc1ccc(NC(=O)CN(C)CC(=O)Nc2cccc(Cl)c2C)cc1OCC,5.07%
3,Cc1cc(=O)oc(C)c1C(=O)Nc1cnc2ccccc2c1,1.75%
4,C=CC1=C(C(=O)O)N2C(=O)[C@@H](NC(=O)/C(=N\OCC(=O)O)c3csc(N)n3)[C@H]2SC1,14.2%
5,Cc1cccc(NC(=O)CCN2CC(C)CC(C)C2)c1 (configuration not stated),-9.11%
6,CCc1ccc(-c2nnn(Cc3nc4ccccc4s3)n2)cc1,-5.59%
7,CC(=O)Nc1ccc(C=CC(=O)c2ccc([N+](=O)[O-])cc2)cc1,5.86%
8,CCCC(NC(=O)c1ccco1)c1nc2ccccc2[nH]1 (configuration not stated),19.6%
9,COc1cccc2sc(N(CCCN(C)C)C(=O)CCS(=O)(=O)c3ccccc3)nc12,77.6% (active)
10,Cc1ccc(OCC(=O)Nc2ccc(NC(=O)c3cccs3)cc2)c(C)c1,-68.7%
11,CC(C)Cn1c(SCC(=O)Nc2ccc(Cl)cc2F)nc(O)cc1=O,0.05%
12,CCN1C[C@@H]2[C@@H]3C(=O)N(C)C(=O)[C@@H]3[C@](C)(C1=O)N2C(=O)c1ccccc1,11.5%
13,OC[C@@H]1CN(Cc2ccc(F)cc2)C[C@H](n2cnc3c(NC4CCCC4)ncnc32)O1,0.72%
14,Cc1ccc(-c2cc(=O)[nH]c(NCc3ccccc3)n2)cc1,9.23%
15,CCOC(=O)N1C(=O)C[C@](Sc2ccc(C)cc2)(C(=O)OC)[C@H]1c1ccccc1,14.7%
16,O=C(CCCl)Nc1ccc(S(=O)(=O)NCc2ccco2)cc1,13%
17,O=[N+]([O-])c1ccc(O)c(/C=N/Nc2ccccc2[N+](=O)[O-])c1,71.5% (active)
18,CCOc1ccc2c(c1)c(=O)c(S(=O)(=O)c1ccc(C)cc1)cn2CC,-0.17%
19,CCc1ccc(-n2c(SCc3cc(=O)n4cc(Br)ccc4n3)nc3[nH]ncc3c2=O)cc1,2.35%
20,N/C(=N\OC(=O)CCC1CCCCC1)c1ccccn1,18.4%
21,COC(=O)[C@@]1(Cc2ccc(F)cc2)[C@H]2c3cc(C(=O)N4CCCC4)n(Cc4ccc(OC(F)(F)F)cc4)c3C[C@H]2CN1C(=O)c1ccccc1,18.4%
22,CCOC(=O)[C@]12CCC=C1N(Cc1cccc3ccccc13)C(=O)[C@H](CC(=O)NCc1cccc(C(F)(F)F)c1)C2,13.4%

row,Compound,inhibition
1,Cc1noc(/C=C/c2ccco2)c1S(=O)(=O)N1CCC(C(=O)Nc2ccc(Cl)cn2)CC1,51% (active)
2,Cc1cc(C)c(C)c(S(=O)(=O)Nc2cccnc2)c1C,-12.5%
3,O=C(CSc1ccccc1F)NC1CCS(=O)(=O)C1 (configuration not stated),2.35%
4,CC1(C)C2CC[C@]3(C)C(CC=C4[C@@H]5C[C@@](C)(CO)CC[C@]5(C(=O)O)CC[C@]43C)[C@@]2(C)CC[C@@H]1O (some centres not stated),-12.1%
5,O=C(CN1C(=O)/C(=C/c2ccccc2F)Sc2ccccc21)NCc1cccnc1,52.7% (active)
6,Cc1nc(N2CCN(c3ccccn3)CC2)c2c(C)c(C(=O)Nc3ccc(F)c(Cl)c3)sc2n1,66.9% (active)
7,Cc1cccc(NC(=O)c2nc(S(=O)(=O)Cc3ccccc3)ncc2Cl)c1,75.7% (active)
8,CCOC(=O)c1cc(NC(=O)SCC(=O)O)c(C)nc1C,-2.03%
9,CCCSC(=S)NC1CCS(=O)(=O)C1 (configuration not stated),78.9% (active)
10,CC(=O)c1nc(N2C(=O)C3CC=C(C)CC3C2=O)sc1C (configuration not stated),-2.22%
11,Cc1cc(=O)c2ccc(NC(=O)c3ccccc3)cc2[nH]1,-10.3%
12,COc1cccc(-c2ccc(SCC(=O)N3CCN(c4ccccc4)CC3)nn2)c1,-23.8%
13,Cc1ccc(S(=O)(=O)N2[C@@H](c3cccc4ccccc34)C(C(=O)O)=C[C@H]2C(C)(C)C)cc1,14.3%
14,C[C@H]1COc2cc(N3CCSCC3)ccc2S(=O)(=O)N1,-13.1%
15,N/C(=N\OC(=O)Cc1ccc([N+](=O)[O-])cc1)c1ccccn1,69.1% (active)
16,CCCCCCN1CCN(C2CN(Cc3cn(CCCCCC)nn3)S(=O)(=O)C2)CC1 (configuration not stated),6.81%
17,CC(C)(CCl)C(=O)Nc1ccc(Sc2ccc(F)cc2)cc1,60.9% (active)
18,COc1ccc(S(=O)(=O)N2CCCCC2)cc1C(=O)NC1CCS(=O)(=O)C1 (configuration not stated),4.36%
19,CCCCCCCCCCOC(=O)Cn1c(COc2ccc(C)cc2)[n+](C)c2ccccc21,76.3% (active)
20,O=C(NCc1cccnc1)c1ccc2nc([C@@H]3O[C@H](CO)[C@H](O)[C@H](O)[C@H]3O)[nH]c2c1,13.3%
21,O=C(O)C(=Cc1ccc([N+](=O)[O-])cc1)CCc1ccccc1,-10.9%
